This note sets out measurements from PubChem BioAssay (NCI).

What all share (assay): NCI-60 one-dose screen, 48 h (100 = growth as untreated, 0 = no growth, -100 = all killed)
One assay relates to T-47D breast. To be noted: 10 µM.
The subject of a further assay is BT-549 breast. The following applies: 10 µM.
In the next assay the test system is MDA-MB-435 melanoma. The following applies: 10 µM.
The test system of another assay is SW-620 colon. To be noted: 10 µM.
The test system of another assay is MCF7 breast. To be noted: 10 µM unless noted.
The next assay deals with HCT-116 colon. To be noted: 10 µM.
Another assay relates to HCC-2998 colon. To be noted: 10 µM.
For a further assay, the system named is KM12 colon. The following applies: 10 µM.

Each structure is given as a SMILES string. About 83,000 compounds went through this panel and 20% of them were active in at least one assay; those are over-represented in the sample as a whole.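 The endpoint reported here, percent growth, reads 100 for growth as untreated, 0 for no net growth and -100 for all cells dead.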 A number with no mark means an inactive call. Active and inactive are the calls of the source. Rule for the calls: active = growth percent below 10; inactive = the rest. Where a SMILES comes first, the peptide text is derived from it. Bridges are numbered along the chain shown (N, C = ends). [ ]: non-standard residue; d: D form. The star is where a group is joined. ξ: configuration not given here. ξNMePhe(4-NMe2) = CNC(Cc1ccc(N(C)C)cc1)C(=O)O; Picolinoyl(3-OH) = O=C(c1ncccc1O)*; ξPip(4-oxo) = O=C1CCNC(C(=O)O)C1; Phg = N[CH](C(=O)O)c1ccccc1; Abu = CC[CH](N)C(=O)O

On to `CCOC(=O)c1ccc(NC(=S)P(=O)(c2ccccc2)c2ccccc2)cc1`, for which the growth in the assay on T-47D breast was 109%; in the assay on BT-549 breast, 101%; in the assay on MDA-MB-435 melanoma, 91.1%; in the assay on SW-620 colon, 102%; with MCF7 breast, 100%; in the assay with HCT-116 colon it was 91.7%. Moreover, the growth in the assay with HCC-2998 colon is 108%; with KM12 colon, 96.2%.
Consider `O=C(O)c1ccnc(Br)c1`, for which the growth in the assay on T-47D breast is 96.9%; in the assay with BT-549 breast, 105%; with MDA-MB-435 melanoma it was 104%; in the assay on SW-620 colon, 103%; with MCF7 breast, 91.7%; with HCT-116 colon, 103%. Besides, the growth with HCC-2998 colon was 107%; in the assay with KM12 colon, 103%.
`CN(C)c1ccc(CNC(C(=O)c2ccccc2)c2ccccc2)cc1` (configuration not stated): the growth in the assay with T-47D breast was 98.9%; with BT-549 breast it was 98%; with MDA-MB-435 melanoma, 107%; with SW-620 colon, 101%; in the assay on MCF7 breast, 107%; in the assay with HCT-116 colon it was 50.8%. Also, the growth in the assay on HCC-2998 colon was 106%; in the assay with KM12 colon, 98.6%.
As for `S=C1NCc2cncnc2N1`, the growth was 105% in the assay with T-47D breast; 100% in the assay on BT-549 breast; 101% in the assay with MDA-MB-435 melanoma; 109% in the assay on SW-620 colon; 93.4% in the assay with MCF7 breast; 99.1% in the assay on HCT-116 colon. Further, the growth with HCC-2998 colon and in the assay with KM12 colon was 106% each time.
As to `CCC/C=C(/C(C)=O)C(=O)OCC`, the growth in the assay on T-47D breast was 107%; in the assay on BT-549 breast, 112%; in the assay on MDA-MB-435 melanoma it was 108%; in the assay with SW-620 colon, 106%; with MCF7 breast it was 114%; in the assay with HCT-116 colon, 109%. In addition, the growth with HCC-2998 colon was 7.66% (active); in the assay with KM12 colon, 102%.
Take `COc1cc(C(N)=O)cc(OC)c1OC`: the growth with T-47D breast is 110%; in the assay on BT-549 breast, 108%; with MDA-MB-435 melanoma, 116%; with SW-620 colon it was 109%; with MCF7 breast, 105%; in the assay on HCT-116 colon, 105%. For the same compound, the growth in the assay with HCC-2998 colon was 105%; with KM12 colon, 107%.
Regarding `O=C(OCC(O)C1OC(c2ccccc2)OC(COC(=O)c2ccccc2)C1O)c1ccccc1` (configuration not stated), the growth with T-47D breast was 109%; in the assay with BT-549 breast it was 110%; in the assay with MDA-MB-435 melanoma, 102%; with SW-620 colon, 109%; in the assay with MCF7 breast, 91.1%; in the assay on HCT-116 colon, 109%. Further, the growth in the assay on HCC-2998 colon was 103%; with KM12 colon, 111%.
For the compound `CCOC(=O)C(C#N)Cc1ccccc1` (configuration not stated), the growth in the assay on T-47D breast is 107%; in the assay with BT-549 breast, 117%; in the assay with MDA-MB-435 melanoma it was 109%; in the assay with SW-620 colon, 117%; in the assay with MCF7 breast, 103%; in the assay on HCT-116 colon, 112%. In addition, the growth was 118% in the assay on HCC-2998 colon and 133% in the assay with KM12 colon.
With `OC1CCCc2ccccc21` (configuration not stated), the growth with T-47D breast was 101%; in the assay with BT-549 breast it was 98.1%; in the assay with MDA-MB-435 melanoma, 104%; with SW-620 colon it was 107%; in the assay on MCF7 breast, 94.1%; in the assay with HCT-116 colon, 111%. Also, the results for the growth with HCC-2998 colon and with KM12 colon were 119% and 109%, respectively.
As to `CSC(=N\N=C\c1ccc(N(C)C)cc1)/N=C/N(C)C`, the growth is 94.9% with T-47D breast; 113% in the assay on BT-549 breast; 102% in the assay on MDA-MB-435 melanoma; 83.8% with SW-620 colon; 97% with MCF7 breast; 102% in the assay on HCT-116 colon. Further, the growth was 108% with HCC-2998 colon and 110% in the assay on KM12 colon.
Take `CN(C)/N=C/c1ccccc1O`: the growth was 98.6% with T-47D breast; 97.5% in the assay with BT-549 breast; 107% with MDA-MB-435 melanoma; 100% in the assay with SW-620 colon; 106% in the assay with MCF7 breast; 94.6% in the assay on HCT-116 colon. The values for the growth with HCC-2998 colon and in the assay with KM12 colon were 117% and 107%, respectively.
In the case of `Cc1ccc(O)c(C(=O)c2ccccc2)c1`, the growth in the assay with T-47D breast is 109%; in the assay on BT-549 breast, 99.1%; in the assay on MDA-MB-435 melanoma, 110%; with SW-620 colon, 100%; in the assay with MCF7 breast, 105%; with HCT-116 colon it was 102%. Besides, the growth in the assay with KM12 colon was 106%.
With `CCC1NC(=O)C(NC(=O)c2ncccc2O)C(C)OC(=O)C(c2ccccc2)NC(=O)C2CC(=O)CCN2C(=O)C(Cc2ccc(N(C)C)cc2)N(C)C(=O)C2CCCN2C1=O` (configuration not stated) (tested in a mixture with another compound) ({Picolinoyl(3-OH)}-T[Abu]P[ξNMePhe(4-NMe2)][ξPip(4-oxo)][Phg]; ester 1-C; configuration not given here), the growth is 64.8% in the assay with T-47D breast; 54.6% in the assay on BT-549 breast; 57.1% with MDA-MB-435 melanoma; 68.3% in the assay on SW-620 colon; 46.5% with MCF7 breast; 34.2% with HCT-116 colon. In the assay with KM12 colon, the growth was 74.9%.
Take `O=C1c2ccccc2C(=O)N1OCc1ccccc1`: the growth with T-47D breast is 92.1%; with BT-549 breast it was 118%; with MDA-MB-435 melanoma, 110%; in the assay with SW-620 colon, 107%; with MCF7 breast, 99.5%; with HCT-116 colon, 99.8%. Further, the growth in the assay on KM12 colon was 105%.
For `Cc1ccc(C(=O)c2ccccc2)c(C)c1`, the growth with T-47D breast is 96.4%; in the assay on BT-549 breast it was 99.6%; in the assay with MDA-MB-435 melanoma it was 118%; with SW-620 colon, 98.7%; with MCF7 breast, 101%; in the assay on HCT-116 colon it was 94.8%. For the same compound, the growth in the assay on KM12 colon was 107%.
As for `OCC1OC(OC2C(O)C(CO)OC2(CO)OC2OC(CO)C(O)C(O)C2O)C(O)C(O)C1O` (configuration not stated), the growth in the assay on T-47D breast was 110%; with BT-549 breast, 105%; with MDA-MB-435 melanoma, 111%; with SW-620 colon, 111%; in the assay on MCF7 breast, 95%; in the assay with HCT-116 colon, 97.8%. Besides, the growth in the assay with KM12 colon is 109%.
Regarding `O=C(N/N=C/c1ccccc1O)Nc1nn[nH]n1`, the growth in the assay on T-47D breast was 105%; in the assay with BT-549 breast it was 111%; in the assay with MDA-MB-435 melanoma it was 98.3%; in the assay on SW-620 colon it was 101%; in the assay with MCF7 breast, 88.6%; with HCT-116 colon, 89%. The growth with KM12 colon was 114%.
Take `CC(C)OC(C(=O)O)c1ccccc1` (configuration not stated): the growth is 91.5% with T-47D breast; 100% in the assay with BT-549 breast; 115% in the assay on MDA-MB-435 melanoma; 103% in the assay with SW-620 colon; 93% in the assay with MCF7 breast; 101% with HCT-116 colon. Moreover, the growth with KM12 colon is 105%.
